Values without a mark were called inactive. Activity calls are given as the source filed them.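 The calls were made as follows: active = calcium retention capacity relative to untreated control above about 1.1 ratio (limit read from the data); inactive = the rest.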

The nature of this test: mitochondrial Ca2+ retention capacity increase – biochemical, dry powder samples, uHTS hits, Calcium Green-5N, dose response (AID 743360). To be noted: isolated mitochondria, Ca retention capacity.
Take `CC(C)C1CCN(CCCC(=O)c2ccc(Br)cc2)CC1`: the CRC/CRC0 ratio at 12.5 uM (higher = more inhibition) is 1.16 (active).

As for `COc1ccc(Cl)cc1C(=O)Nc1ccc(CCN2CCN(C(=O)OC(C)(C)C)CC2)cc1`, the CRC/CRC0 ratio at 12.5 uM (higher = more inhibition) is 1.37 (active).

On to `O=C(Nc1ccccc1C(F)(F)F)c1cc(-c2ccccc2)on1`, for which the CRC/CRC0 ratio at 12.5 uM (higher = more inhibition) was more than 1.

Turning to `CC(C)c1cc(C(=O)Nc2ccc(F)cc2F)no1`, the CRC/CRC0 ratio at 12.5 uM (higher = more inhibition) is 1.09.

As for `COc1ccc(NC(=O)c2cc(-c3cccc(O)c3)on2)cc1Cl`, the CRC/CRC0 ratio at 12.5 uM (higher = more inhibition) is 3.26 (active).

Regarding `O=C(Nc1cccc(Cl)c1)c1cc(-c2ccc(Cl)cc2)on1`, the CRC/CRC0 ratio at 12.5 uM (higher = more inhibition) was more than 1.

On to `CCc1ccccc1NC(=O)c1cc(-c2ccccc2)on1`, for which the CRC/CRC0 ratio at 12.5 uM (higher = more inhibition) is more than 1.

Turning to `O=C(Nc1ccc(CN2CCCCC2)cc1)c1cc(OCc2ccccc2)ccc1Cl`, the CRC/CRC0 ratio at 12.5 uM (higher = more inhibition) was 2.26 (active).

As for `COc1ccc(C(=O)CCN2CCCC(C)C2)cc1` (stereo not drawn), the CRC/CRC0 ratio at 12.5 uM (higher = more inhibition) was 1.07.

Regarding `COc1ccc(Cl)cc1C(=O)Nc1ccc(CN2CCCCC2)cc1`, the CRC/CRC0 ratio at 12.5 uM (higher = more inhibition) was 1.8 (active).

On to `CN1CCN(Cc2ccc(NS(=O)(=O)c3ccc(F)c(Cl)c3)cc2)CC1`, for which the CRC/CRC0 ratio at 12.5 uM (higher = more inhibition) is 1.07.

Regarding `COc1ccc(Cl)cc1C(=O)Nc1ccc(N2CCOCC2)cc1`, the CRC/CRC0 ratio at 12.5 uM (higher = more inhibition) was more than 1.

`COc1ccc(Cl)cc1C(=O)Nc1ccc(CN2CCN(C(=O)OC(C)(C)C)CC2)cc1`: the CRC/CRC0 ratio at 12.5 uM (higher = more inhibition) is 1.33 (active).

`COc1ccc(Cl)cc1C(=O)Nc1cccc(CN2CCNCC2)c1`: the CRC/CRC0 ratio at 12.5 uM (higher = more inhibition) was 1.52 (active).

Regarding `COc1ccc(Cl)cc1C(=O)Nc1ccc(N2CCCCC2)cc1`, the CRC/CRC0 ratio at 12.5 uM (higher = more inhibition) is 1.05.

For the compound `COc1ccc(Cl)cc1C(=O)Nc1ccc(CN2CCOCC2)cc1`, the CRC/CRC0 ratio at 12.5 uM (higher = more inhibition) is 1.2 (active).

`O=S(=O)(Nc1ccc(CCN2CCCCC2)cc1)c1cccc(Cl)c1`: the CRC/CRC0 ratio at 12.5 uM (higher = more inhibition) was 1.12 (active).

Turning to `C[C@@H]1CCC[C@H](C)N1CCCC(=O)c1ccc(Br)cc1`, the CRC/CRC0 ratio at 12.5 uM (higher = more inhibition) was 1.01.

As for `COc1ccc(Cl)cc1S(=O)(=O)Nc1ccc(CN2CCN(C)CC2)cc1`, the CRC/CRC0 ratio at 12.5 uM (higher = more inhibition) was 1.03.

`CN1CCN(CCc2ccc(NS(=O)(=O)c3ccc(F)c(Cl)c3)cc2)CC1`: the CRC/CRC0 ratio at 12.5 uM (higher = more inhibition) was 1.08.

`O=C(Nc1ccc(CN2CCCCC2)cc1)c1cc(Cl)ccc1O`: the CRC/CRC0 ratio at 12.5 uM (higher = more inhibition) is 1.1 (active).

As for `COc1ccc(Cl)c(C(=O)Nc2cccc(CN3CCN(C(=O)OC(C)(C)C)CC3)c2)c1`, the CRC/CRC0 ratio at 12.5 uM (higher = more inhibition) was 1.04.

For the compound `O=C(Nc1cccc(F)c1)c1cc(-c2cccc(O)c2)on1`, the CRC/CRC0 ratio at 12.5 uM (higher = more inhibition) was 2.24 (active).

`CN1CCN(c2ccccc2NC(=O)c2ccc(OCc3ccccc3)cc2)CC1`: the CRC/CRC0 ratio at 12.5 uM (higher = more inhibition) was 1.24 (active).

For the compound `COc1ccc(Cl)c(C(=O)Nc2ccc(CCN3CCOCC3)cc2)c1`, the CRC/CRC0 ratio at 12.5 uM (higher = more inhibition) is more than 1.

In the case of `O=S(=O)(Nc1ccc(CCN2CCCCC2)cc1)c1ccc(F)c(Cl)c1`, the CRC/CRC0 ratio at 12.5 uM (higher = more inhibition) is 1.07.

Take `CN1CCN(c2ccc(NS(=O)(=O)c3cc(Cl)cc(Cl)c3)cc2)CC1`: the CRC/CRC0 ratio at 12.5 uM (higher = more inhibition) is 1.11 (active).

`COc1ccc(Cl)cc1S(=O)(=O)Nc1ccc(CCN2CCCCC2)cc1`: the CRC/CRC0 ratio at 12.5 uM (higher = more inhibition) is 1.07.

Take `O=C(Nc1ccc(CN2CCCCC2)cc1)c1cccc(Cl)c1`: the CRC/CRC0 ratio at 12.5 uM (higher = more inhibition) was 1.16 (active).

As for `COc1ccc(/C=C/C(=O)Nc2cccc(Cl)c2)cc1O`, the CRC/CRC0 ratio at 12.5 uM (higher = more inhibition) was 6.53 (active).

As to `COc1ccc(Cl)cc1S(=O)(=O)Nc1ccc(N2CCN(C)CC2)cc1`, the CRC/CRC0 ratio at 12.5 uM (higher = more inhibition) is 1.03.

Regarding `COc1cccc(-c2cc(C(=O)Nc3cc(Cl)ccc3C)no2)c1`, the CRC/CRC0 ratio at 12.5 uM (higher = more inhibition) was 1.08.

In the case of `COc1ccc(Cl)cc1C(=O)Nc1ccc(CCN2CCNCC2)cc1`, the CRC/CRC0 ratio at 12.5 uM (higher = more inhibition) is 1.31 (active).

Values taken from PubChem BioAssay AID743360 (Molecular Libraries Program, Specialized Chemistry Center, …, 2014).
